Data from PubChem BioAssay (EPA / NIEHS).
Records with an inconclusive call do not appear. The source made the active and inactive calls. Rule for the calls: active = hit-call score of the fitted dose curve at least 0.9, where 1 is the maximum; inconclusive = response in the unintended direction; inactive = score below 0.9.

Test: Tanguay_ZF_120hpf_PFIN_legacy: (Legacy) Oregon State University Tanguay Lab 120 Hour Post-fertilization zebrafish Assay for Pectoral Fin Malformation (AID 2283648);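 note: each larva judged yes or no for fin defect by brightfield with dead larvae skipped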
Experimental: Tanguay_ZF_120hpf_legacy is a whole embryo, multiplexed endpoint assay using zebrafish larvae exposed for 120 hours post fertilization on a 96-well plate.Tanguay_ZF_120hpf_PFIN_legacy is one of one assay component(s) measured or calculated from the Tanguay_ZF_120hpf_legacy assay. It is designed to make measurements of zebrafish development as detected with brightfield microscopy of developing zebrafish embryos.Data from the assay component Tanguay_ZF_120hpf_PFIN_legacy was analyzed into 1 assay endpoints. This assay endpoint, Tanguay_ZF_120hpf_PFIN_legacy, was analyzed in the positive analysis fitting direction relative to DMSO as the negative control and baseline of activity. Using a type of morphology reporter, gain-of-signal activity can be used to understand changes in developmentals as they relate to the whole embryo. To generalize the intended target to other relatable targets, this assay endpoint is annotated to the zebrafish development intended target family, where the subfamily is pectoral fin morphogenesis.
Zebrafish husbandry: Tropical 5D wild-type adult zebrafish were housed in at an approximate density of 1000 per 100 gallon tank at the Sinnhuber Aquatic Research Laboratory, Oregon State University, Corvallis, OR. Each tank was kept at standard laboratory conditions of 28C on a 14-h light/10-h dark photoperiod in fish water consisting of reverse osmosis water supplemented with a commercially available salt (Instant Ocean). Spawning funnels were placed into the tanks the night prior, and embryos were collected and staged. To increase bioavailability, the chorion was enzymatically removed using pronase (63.6mg/ml, >/= 3.5U/mg, Sigma-Aldrich: P5147) at 4 hours post fertilization (hpf) using a custom automated dechorionator.Chemical exposures: Six hpf dechorionated embryos were placed 1 embryo per well in a 96-well plate prefilled with 90 ul of EM using automated embryo placement systems (AEPS). Ten microliters of each row of dilution plate 2 was added to 2 exposure plates. The final DMSO concentration used was 0.64% (vol/vol). Thirty-two embryos were also exposed to 5uM trimethyltin chloride (positive control). Plates were sealed to prevent evaporation and foil covered to reduce light exposure and kept in a 28C incubator. Embryos were statically exposed until 120 hpf. At 24 hpf, embryos were assessed for photomotor response using a custom photomotor response analysis tool (PRAT) and for developmental toxicity endpoints (MO24: mortality at 24 hpf, DP: developmental progression, SM: spontaneous movement, and NC: notochord distortion). At 120 hpf, locomotor activity was measured using Viewpoint Zebralab and assessed for 18 endpoints. Zebrafish acquisition and analysis program (ZAAP), a custom program designed to inventory, acquire, and manage zebrafish data, was used to collect developmental endpoints as either present or absent (i.e., binary responses were recorded). If mortality occurred for an embryo (at either 24 or 120 hpf), the non-mortality endpoints were not measured.

Row | SMILES | outcome | AC50
1 | CCCCCCCCOc1ccc(C(=O)c2ccccc2)c(O)c1 | inactive | –
2 | Cc1c2ccccc2c(C)c2c1ccc1ccccc12 | inactive | –
3 | OCCO | inactive | –
4 | O=CCCCC=O | inactive | –
5 | O=C(O)c1ccccc1-n1cc(C(=O)O)c(=O)c2cc(Nc3c(F)cc(F)cc3Cl)c(Cl)cc21 | inactive | –
6 | CC[C@H](NC(=O)c1cc(F)ccc1NS(=O)(=O)c1cccc2cccnc12)c1ccccc1 | inactive | –
7 | CCN(CC)C(=O)c1cc(S(=O)(=O)Cc2ccccc2)c(N2CCC(c3ccccc3)CC2)cc1N(CC)CCN(C)C | inactive | –
8 | Cc1oc2c(NC(=O)c3c(Cl)cccc3Cl)cccc2c1C(C)(C)O | inactive | –
9 | CCOC(=O)O[C@H](C)OC(=O)c1ccc2c(c1)cc(C(=O)NC1CCN(C(C)C)CC1)n2Cc1cc(-c2ccc(Cl)s2)on1 | inactive | –
10 | c1ccc2n[nH]nc2c1 | inactive | –
11 | Clc1ccccc1C(c1ccccc1)(c1ccccc1)n1ccnc1 | inactive | –
12 | CN(C)c1ccc(C(=C2C=CC(=[N+](C)C)C=C2)c2ccc(N(C)C)cc2)cc1 | inactive | –
13 | CCCOC(=O)c1cc(O)c(O)c(O)c1 | inactive | –
14 | CCCCOC(=O)c1ccc(O)cc1 | – | 46.5 µM (active)
15 | O=C(O)Cn1c(=O)n(Cc2ccc(Br)cc2F)c(=O)c2ccc(Cl)cc21 | inactive | –
16 | CCCCCCCCOC(=O)c1cc(O)c(O)c(O)c1 | inactive | –
17 | CCCCOC(=O)CC(CC(=O)OCCCC)(OC(C)=O)C(=O)OCCCC | inactive | –
18 | OC12N=C(c3ccccc3)SC1Cc1cc(Cl)ccc12 (stereo not given) | inactive | –
19 | Cc1ncc(CO)c(CO)c1O | inactive | –
20 | CC/C(=C(/CC)c1ccc(O)cc1)c1ccc(O)cc1 | inactive | –

Row | SMILES | outcome | AC50
21 | CCCCCc1ccc(N)cc1 | inactive | –
22 | Oc1ccc2ccccc2c1 | inactive | –
23 | COCC(C)OCC(C)OCC(C)O (stereo not given) | inactive | –
24 | CC(O)CC(C)(C)O (stereo not given) | inactive | –
25 | CCCCCCCCN(C)CCCCCCCC | inactive | –
26 | CN(C[C@@H](CC[N+]12CCC(C3CCCCC3)(CC1)CC2)c1ccc(Cl)c(Cl)c1)C(=O)c1cc(C(F)(F)F)cc(C(F)(F)F)c1 | inactive | –
27 | O=c1c(-c2ccc(O)cc2)coc2cc(O)cc(O)c12 | inactive | –
28 | C[C@]12CC[C@@H]3c4ccc(O)cc4CC[C@H]3[C@@H]1CCC2=O | inactive | –
29 | Oc1ccccc1 | inactive | –
30 | C[C@]12CC[C@@H]3c4ccc(O)cc4CC[C@H]3[C@@H]1CC[C@H]2O | inactive | –
31 | CC[C@@H]1C[C@H](N(Cc2cc(C(F)(F)F)cc(C(F)(F)F)c2)C(C)=O)c2cc(C(F)(F)F)ccc2N1C(=O)OC(C)C | inactive | –
32 | O=C1c2ccccc2C(=O)N1CCc1noc(-c2ccc(CN3CCCCCC3)s2)n1 | inactive | –
33 | CCCCCCCCCCCCO | inactive | –
34 | c1ccc(C[n+]2cccc3ccccc32)cc1 | inactive | –
35 | CCN(Cc1cccc(S(=O)(=O)O)c1)c1ccc(C(=C2C=CC(=[N+](CC)Cc3cccc(S(=O)(=O)O)c3)C=C2)c2ccccc2S(=O)(=O)[O-])cc1 | inactive | –
36 | Cc1cccc2ccccc12 | inactive | –
37 | CCCCCCCCCCCO | inactive | –
38 | NC(=O)c1nc(-c2cccc(-c3cc(F)ccc3OCC(F)(F)C(F)(F)F)c2)n[nH]1 | – | 24.8 µM (active)
39 | CC1=CC(=O)/C(=C(/C)O)C(=O)O1 | inactive | –
40 | CCO[Si](CCCNC(N)=O)(OCC)OCC | inactive | –
